The results in this text go back to PubChem BioAssay (NCI).

Compounds without any hit were thinned out: in the full panel of roughly 83,000, 20% have a hit.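 For each line, cells grew in 96-well plates with the test compound present at a single concentration for 48 hours.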 Calls of active or inactive are those of the source. Rule for the calls: active = growth percent below 10; inactive = the rest.

Test systems include T-47D breast; BT-549 breast; MDA-MB-435 melanoma; SW-620 colon; MCF7 breast; HCT-116 colon; HCC-2998 colon; KM12 colon.
What all share (assay): NCI-60 one-dose screen, 48 h (100 = growth as untreated, 0 = no growth, -100 = all killed)
Conditions in all cases: 10 µM unless noted

With `CCCCCCCC/C=C\CCCCCCCCOc1ccc(CC(=O)NCC[N+]2(C)CCOCC2)cc1`, the growth in the experiment with T-47D breast is 84.2% (inactive); in the experiment with BT-549 breast, 78.1% (inactive); with MDA-MB-435 melanoma, 89.1% (inactive); with SW-620 colon, 81.2% (inactive); in the experiment on MCF7 breast, 81.7% (inactive); in the experiment with HCT-116 colon, 73.8% (inactive). Also, the growth in the experiment with HCC-2998 colon is 56.2% (inactive); with KM12 colon, 51.3% (inactive).
On to `O=C(Nc1ncc(Cc2ccccc2)s1)c1ccc2c(c1)OCCCO2`, for which the growth in the experiment with T-47D breast was 18.1% (inactive); in the experiment on BT-549 breast, 48.8% (inactive); in the experiment on MDA-MB-435 melanoma, -34.2% (active); with SW-620 colon, 38.1% (inactive); in the experiment with MCF7 breast it was 16.1% (inactive); in the experiment on HCT-116 colon, 23% (inactive). Further, the growth in the experiment with HCC-2998 colon is 22% (inactive); in the experiment on KM12 colon it was 16.4% (inactive).
As for `C=C1C(=O)O[C@H]2[C@H]1CC/C(COC(=O)c1cc3cc(Cl)ccc3[nH]1)=C\CC[C@@]1(C)O[C@@H]21`, the growth with T-47D breast is -68.2% (active); in the experiment with BT-549 breast, -47.4% (active); in the experiment with MDA-MB-435 melanoma, -91.7% (active); in the experiment on SW-620 colon, -53.1% (active); with MCF7 breast it was -71.7% (active); in the experiment on HCT-116 colon it was -70.4% (active). Moreover, the results for the growth in the experiment on HCC-2998 colon and with KM12 colon were -70.5% (active) and -59.8% (active), respectively.
`CCN(CC)CCN1C(=O)c2cccc3c(/C=C/CN4C(=O)c5cccc6cccc(c56)C4=O)ccc(c23)C1=O`: the growth in the experiment on T-47D breast was 94.8% (inactive); with BT-549 breast, 89.8% (inactive); with MDA-MB-435 melanoma, 103% (inactive); with SW-620 colon, 90.4% (inactive); in the experiment on MCF7 breast it was 4.8% (active); in the experiment with HCT-116 colon, 95.5% (inactive). For the same compound, the growth in the experiment with HCC-2998 colon is 105% (inactive); in the experiment on KM12 colon it was 63.6% (inactive).
For the compound `CC[N+]1(CC)CC[N+]2(CCCC(C)CC2)CC1` (centres undefined), the growth with T-47D breast is 103% (inactive); with BT-549 breast, 113% (inactive); with MDA-MB-435 melanoma, 110% (inactive); in the experiment with SW-620 colon, 103% (inactive); with MCF7 breast it was 96% (inactive); with HCT-116 colon, 104% (inactive). Also, the growth in the experiment on HCC-2998 colon was 99.9% (inactive); in the experiment with KM12 colon, 104% (inactive).
For `COc1cc(/C=C/C(=O)/C=C(O)/C=C/c2ccc(OC(=O)C34CC5CC(CC(C5)C3)C4)c(OC)c2)ccc1OC(=O)C12CC3CC(CC(C3)C1)C2`, the growth in the experiment with T-47D breast was 97.9% (inactive); in the experiment with BT-549 breast, 104% (inactive); with MDA-MB-435 melanoma, 106% (inactive); with SW-620 colon it was 98.4% (inactive); in the experiment with MCF7 breast it was 98.5% (inactive); in the experiment with HCT-116 colon it was 89.9% (inactive). Besides, the growth was 106% (inactive) in the experiment with HCC-2998 colon and 113% (inactive) in the experiment on KM12 colon.
Turning to `O=P(O)(O)OCC1OC(n2cnc3c(NCc4ccco4)ncnc32)C(O)C1O` (centres undefined), the growth in the experiment with T-47D breast was 42.5% (inactive); with BT-549 breast it was -12.3% (active); with MDA-MB-435 melanoma it was 16.2% (inactive); in the experiment with SW-620 colon, 14.8% (inactive); in the experiment on MCF7 breast, 0.586% (active); in the experiment with HCT-116 colon, -31.1% (active). Besides, the growth is 0.214% (active) in the experiment on HCC-2998 colon and 44.1% (inactive) in the experiment with KM12 colon.
In the case of `C=CCC(CCCC)(C(=O)OCC)C(=O)OCC`, the growth was 107% (inactive) in the experiment on T-47D breast; 96.7% (inactive) in the experiment on BT-549 breast; 110% (inactive) in the experiment on MDA-MB-435 melanoma; 114% (inactive) in the experiment on SW-620 colon; 93% (inactive) in the experiment on MCF7 breast; 104% (inactive) in the experiment on HCT-116 colon. The growth in the experiment on HCC-2998 colon is 102% (inactive); in the experiment on KM12 colon it was 108% (inactive).
As to `CCn1c(-c2cc3c([nH]c4ccccc43)c(-c3cccc(O)c3)n2)n[nH]c1=S`, the growth is 11.7% (inactive) in the experiment on T-47D breast; 26.7% (inactive) in the experiment with BT-549 breast; -24.2% (active) with MDA-MB-435 melanoma; 62.8% (inactive) in the experiment with SW-620 colon; 32.6% (inactive) in the experiment with MCF7 breast; 48.2% (inactive) in the experiment with HCT-116 colon. Moreover, the figures for the growth in the experiment on HCC-2998 colon and in the experiment on KM12 colon were 68.3% (inactive) and 28.4% (inactive), respectively.
As to `Cc1nc2ccccc2c(/C=C/c2ccccc2)c1C(=O)/C=C/c1ccccc1`, the growth in the experiment on T-47D breast was 15.6% (inactive); in the experiment on BT-549 breast, 40.6% (inactive); in the experiment with MDA-MB-435 melanoma, -17.2% (active); in the experiment with SW-620 colon, -65.6% (active); in the experiment with MCF7 breast it was 17% (inactive); in the experiment with HCT-116 colon, -43% (active). In addition, the growth with HCC-2998 colon is 31.6% (inactive); in the experiment on KM12 colon, 11.6% (inactive).
With `COc1cc(OC)c2sc(-c3ccc(-n4cncc4-c4cc(OC)c(OC)c(OC)c4)cc3)nc2c1`, the growth was 32.4% (inactive) with T-47D breast; 45.1% (inactive) in the experiment with BT-549 breast; 35.2% (inactive) in the experiment with MDA-MB-435 melanoma; 56.6% (inactive) with SW-620 colon; 49.8% (inactive) in the experiment on MCF7 breast; 48.6% (inactive) with HCT-116 colon. In addition, the growth with HCC-2998 colon was 95.3% (inactive); with KM12 colon, 52.4% (inactive).
With `COc1ccc(-c2cc(-c3ccccc3)nc(N3CCN(CCNc4ccnc5cc(Cl)ccc45)CC3)n2)cc1`, the growth in the experiment with T-47D breast is -48% (active); in the experiment with BT-549 breast, 72.8% (inactive); in the experiment on MDA-MB-435 melanoma it was -72.1% (active); with SW-620 colon, -75.4% (active); with MCF7 breast, -84.8% (active); in the experiment on HCT-116 colon it was -73.8% (active). The growth in the experiment with HCC-2998 colon is -81.5% (active); in the experiment on KM12 colon it was -26.9% (active).
Regarding `CC(C)=CCNc1ncnc2c1ncn2C1OC(CO)C(O)C1O` (centres undefined), the growth in the experiment with T-47D breast was -57% [1 mM] (active); in the experiment on BT-549 breast it was -51.7% [1 mM] (active); in the experiment on MDA-MB-435 melanoma, 23.9% [1 mM] (inactive); in the experiment with SW-620 colon, -2.16% [1 mM] (active); in the experiment on MCF7 breast, -60.7% [1 mM] (active); in the experiment on HCT-116 colon, -13.7% [1 mM] (active). In addition, the results for the growth in the experiment with HCC-2998 colon and in the experiment on KM12 colon were -62.5% [1 mM] (active) and 10.6% [1 mM] (inactive), respectively.
